# Reference: PubChem BioAssay
# Calls of active or inactive are those of the source.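 The calls were made as follows, unless noted: active = fluorescence slope higher than the sample average by over 3 SD (cut at about -0.22 in these data, passing the limit was not always enough); inactive = the rest.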
# What was measured:
# [1] = inhibitors of TNFa-induced NFkB p65 translocation, primary screen, imaging, HUVEC, MLSMR starter and 10KST1 sets (AID 438;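 active = inhibition above 20% together with a positive visual image hit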;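 also: compound added about 3h40 before a 20 min TNFalpha stimulation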;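 as to inhibition: signal is the nuclear over cytoplasmic p65 intensity ratio per well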); details: HUVEC TNFa-induced p65 nuclear translocation; cell count: measured here: nuclei count (cytotoxicity indicator), at 2.08 µM; inhibition: at 2 µM, stronger effect = higher value, 0% TNFa-plus-vehicle, 100% no-TNFa wells
# [2] = reduction of polyQ htt aggregates in cells – imaging, exon1htt(103Q)mCFP cells, high-content imaging, primary screen (AID 483;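 active = visual image review flags a hit and inhibition of aggregation exceeds 20%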;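 also: compound exposure lasted 3 days before fixation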;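 as to nuclei count: percent of the per-plate median nuclei count of sample wells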); details: exon1htt(103Q)mCFP cell line, aggregate imaging, at 2 µM; inhibition of aggregation: stronger effect = higher value; nuclei count: measured here: cell count, toxicity
# [3] = endothelial E-selectin expression blockers – imaging, HUVEC, immunofluorescence, MLSMR starter and 10KST1 sets, primary screen (AID 487;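 active = visually confirmed hit in the image check and inhibition above 20%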;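 as to inhibition: signal is fraction of cell area covered by stained E-selectin grains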;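 as to nuclei count: 100% = median nuclei count of all wells on the same plate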); details: HUVEC TNFalpha-induced E-selectin immunofluorescence imaging, at 2 µM; inhibition: stronger effect = higher value; nuclei count: measured here: cell number, toxicity
# [4] = target: Voltage-gated potassium channel subunit beta-2 (Rattus norvegicus) (UniProt P62483); experiment: inhibitors of rat Kvbeta2 reductase activity – biochemical, NADPH fluorescence, primary screen (AID 622); details: recombinant KvBeta, 4-cyanobenzaldehyde reduction, at 10 µM, stronger effect = higher value;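 also: slope of raw intensity against log time taken from 70 to 1610 s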
# Voltage-gated potassium channel subunit beta-2 (Rattus norvegicus), sequence (P62483 whole entry, looked up): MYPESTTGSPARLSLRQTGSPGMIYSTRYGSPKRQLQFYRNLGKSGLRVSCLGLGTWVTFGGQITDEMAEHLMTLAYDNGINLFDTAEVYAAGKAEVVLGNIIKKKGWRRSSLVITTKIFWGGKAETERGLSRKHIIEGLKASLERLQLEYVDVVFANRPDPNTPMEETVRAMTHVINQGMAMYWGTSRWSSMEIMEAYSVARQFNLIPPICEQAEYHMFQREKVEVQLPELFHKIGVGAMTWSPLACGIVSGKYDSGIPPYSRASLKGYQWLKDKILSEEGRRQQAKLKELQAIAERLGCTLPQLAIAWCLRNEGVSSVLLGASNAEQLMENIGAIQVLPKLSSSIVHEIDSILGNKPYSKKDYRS
# [5] = target: Voltage-gated potassium channel subunit beta-2 (Rattus norvegicus) (UniProt P62483); experiment: enhancers of rat Kvbeta2 NADPH turnover – biochemical, NADPH fluorescence, primary screen (AID 623;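 active = NADPH fluorescence slope more negative than the mean of all samples by about 3 SD, 99.7% confidence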;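 also: fluorescence intensity change per second fitted from 20 to 320 s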); details: Recombinant KvBeta, NADPH fluorescence decrease slope, 10 min; at 10 µM; stronger effect = lower value
# [6] = target: Alpha-2C adrenergic receptor (Homo sapiens) (UniProt P18825); experiment: compounds altering alpha2C-coupled GIRK flux – cell-based, HEK293 alpha2C/GIRK1/2, thallium flux, primary screen (AID 624;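 active = fluorescence slope after compound addition differing from the mean of all screened samples at 99.7% confidence, in either direction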;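 also: slope of fluorescence ratio to pre-addition baseline per second over 15 to 24 s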); details: thallium flux BTC fluorescence, at 10 µM, actives lie on both sides
# Alpha-2C adrenergic receptor (Homo sapiens), sequence (P18825 whole entry, looked up): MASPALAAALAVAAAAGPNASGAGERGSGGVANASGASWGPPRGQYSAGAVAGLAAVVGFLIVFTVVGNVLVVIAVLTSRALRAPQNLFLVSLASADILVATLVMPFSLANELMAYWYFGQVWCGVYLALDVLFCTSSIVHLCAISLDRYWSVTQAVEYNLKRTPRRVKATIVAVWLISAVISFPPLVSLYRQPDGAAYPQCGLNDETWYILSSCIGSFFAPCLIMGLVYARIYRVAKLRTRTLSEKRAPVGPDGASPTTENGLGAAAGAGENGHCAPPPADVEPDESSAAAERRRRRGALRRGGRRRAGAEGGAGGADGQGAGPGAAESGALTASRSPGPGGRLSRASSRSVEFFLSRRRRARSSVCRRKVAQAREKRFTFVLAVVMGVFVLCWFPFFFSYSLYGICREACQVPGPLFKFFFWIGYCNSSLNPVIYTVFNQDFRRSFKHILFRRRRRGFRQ
# [7] = blockers of RIG-like receptor reporter activation – cell-based, Sendai virus stimulus, luciferase, 10K MLSCN set, TLR/RLR signaling modifier project, primary screen (AID 602276;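 active = inhibition at or above 50% at 10 µM; inactive = inhibition below 50%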;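 also: firefly luciferase from ISG56 promoter only with Renilla not read in this screen; 0% = Sendai virus plus DMSO and 100% = medium plus DMSO without virus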); details: HEK293 RL24 IRF3 luciferase reporter, at 10 µM, stronger effect = higher value
# [8] = TLR3 IRF3 reporter activation blockers – cell-based, poly I:C stimulus, luciferase, 10K MLSCN set, primary screen (AID 602277;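 active = inhibition of the reporter signal at or above 50%; inactive = inhibition below 50%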); details: HEK293-TLR3 RL24 IRF3 luciferase reporter, at 10 µM, stronger effect = higher value
SMILES,cell count [1],inhibition [1],inhibition of aggregation [2],nuclei count [2] [%],inhibition [3],nuclei count [3] [%],fluorescence slope [4],NADPH fluorescence slope [5],slope [6],inhibition [7],inhibition [8]
COc1ccc(-c2nnc(SCC(=O)N3CCOCC3)o2)cc1OC,603,19% (inactive),-39.9% (inactive),86.5,38.5% (inactive),78.3,-0.54 (inactive),1.3e-05 (inactive),0.0068 (inactive),-13.3% (inactive),4.93% (inactive)
Nc1ccc(-c2ccc(N)cc2C(F)(F)F)c(C(F)(F)F)c1,510,-15.4% (inactive),-0.4% (inactive),96.5,-3.6% (inactive),101,-0.446 (inactive),-9.4e-05 (inactive),0.00482 (inactive),16.9% (inactive),24% (inactive)
C/C(N)=C(/C#N)C(=O)COC(=O)c1cc(S(=O)(=O)N2CCCCC2)ccc1C,508,7.7% (inactive),-28.1% (inactive),104,12.6% (inactive),85.7,-0.366 (inactive),1.2e-05 (inactive),0.00665 (inactive),7.49% (inactive),6.72% (inactive)
CCOc1ccc2oc(-c3ccccc3)c(C(=O)N3CCN(CCO)CC3)c2c1,649,-14.6% (inactive),2.8% (inactive),89.6,-37.2% (inactive),112,-0.584 (inactive),1.9e-05 (inactive),0.00775 (inactive),15.9% (inactive),34% (inactive)
COc1ccc(OC)c(C(=O)CSc2nc3ncccc3[nH]2)c1,238,9.5% (inactive),16.2% (inactive),113,52.6% (inactive),99.6,-0.488 (inactive),-7e-05 (inactive),0.00695 (inactive),-7.2% (inactive),-19.6% (inactive)
COc1ccc(S(=O)(=O)N2CCCC2C(=O)Nc2ccc(O)cc2)cc1 (centres undefined),601,7.1% (inactive),-21.9% (inactive),110,-23.4% (inactive),111,-0.535 (inactive),-2e-05 (inactive),0.00566 (inactive),1.14% (inactive),12.2% (inactive)
Cc1ccc(Nc2cc(C)nc3ncnn23)c(Cl)c1,551,7.9% (inactive),-2.9% (inactive),69.8,-65.9% (inactive),104,-0.491 (inactive),4.8e-06 (inactive),0.00625 (inactive),6.25% (inactive),18.4% (inactive)
CC(=O)c1c(OC(=O)c2ccco2)c2ccccc2n1C,386,1% (inactive),15.7% (inactive),72.8,-81.6% (inactive),101,-0.367 (inactive),-1.2e-05 (inactive),0.00641 (inactive),12% (inactive),1.24% (inactive)
O=C(NCC1COc2ccccc2O1)c1ccc(NC(=O)c2ccco2)cc1 (centres undefined),752,-3.6% (inactive),22.7% (inactive),106,-120% (inactive),120,-0.435 (inactive),-2.6e-05 (inactive),0.00329 (inactive),7.34% (inactive),20% (inactive)
CC1CN(C2CCCCC2)c2nc3c(c(=O)[nH]c(=O)n3C)n2C1 (centres undefined),234,-2% (inactive),-5.5% (inactive),77.6,4.4% (inactive),108,-0.642 (inactive),3.4e-05 (inactive),0.00609 (inactive),13.1% (inactive),40.3% (inactive)
COc1ccccc1S(=O)(=O)Cc1ccc(C(=O)N2CCOCC2)o1,528,-7.1% (inactive),29% (inactive),86.6,-67.1% (inactive),107,-0.428 (inactive),-5.8e-05 (inactive),0.00635 (inactive),1.72% (inactive),33.5% (inactive)
CC1Cc2ccccc2N1C(=O)CSc1nc2ccccc2n1CC(=O)N1CCOCC1 (centres undefined),468,-0.5% (inactive),6.9% (inactive),111,-68.5% (inactive),110,-0.523 (inactive),-0.000178 (inactive),0.00303 (inactive),15.4% (inactive),2% (inactive)
COc1ccc(OC)c(S(=O)(=O)Nc2ccc(O)c3ccccc23)c1,382,-10.1% (inactive),-0.8% (inactive),93,-13.9% (inactive),114,-0.416 (inactive),-6.5e-05 (inactive),0.00306 (inactive),14.9% (inactive),53.2% (active)
CSc1ccccc1NC(=O)C1CCCO1 (centres undefined),842,4.5% (inactive),10.2% (inactive),105,-73% (inactive),117,-0.429 (inactive),0.000108 (inactive),0.00731 (inactive),-13.9% (inactive),-1.95% (inactive)
